According to PubChem BioAssay AID743279 (National Center for Advancing Translational Sciences (NCATS), 2014):
Screen size: about 360,000 compounds; about 17,000 (4.7%) were called active. Not shown: some 5% with an inconclusive outcome. Cut-off read from the data, not from the text of the source: active = activity change below about -50%; inconclusive = mostly about -30% to -49%; inactive = weaker than that. The entries come from a sample that favours actives as a whole.

test: qHTS for Inhibitors of Inflammasome Signaling: IL-1-beta AlphaLISA Primary Screen; settings: THP-1 LPS/ATP IL-1B secretion, 16 h; at 57.5 µM, hits give low values
Summary of the method: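 THP-1 cells pretreated 1 hr with compounds (up to 57.5 uM final), then stimulated with LPS (250 ng/mL final) plus ATP (1.25 mM final); secreted IL-1B measured by AlphaLISA after 16 hr, decreased signal indicating inhibition.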
% is set by controls: 0 for no effect and ±100 for the full control effect.

Activity change, inactive:
COc1ccc2c(c1)C(=O)CC(c1ccccc1)O2 (stereo unspecified) -12.1%
COc1ccc(C)cc1NC(=O)CSc1cccc[n+]1[O-] 0.963%
CC(=O)Nc1ccc(NC(=O)c2ccc3c(c2)C(=O)N(c2ccccc2C)C3=O)cc1 0%
COc1ccc(CNC(=O)C2CCN(C(=O)c3ccccc3)CC2)cc1 0%
CCNC(=O)c1cc2c(c(-c3cccc(-c4cncnc4)c3)n1)[C@H](CCO)N(C(C)=O)C2 42.5%
CCc1ccccc1OCC(=O)Nc1ccc2c(c1)OCCO2 -6.79%
O=C(NCC(O)c1ccc([N+](=O)[O-])cc1)C1CCCCC1 (stereo unspecified) -13.9%
FC(F)(F)c1cccc(N/N=C/c2ccccc2)c1 -1.73%
COc1ccc(OC)c(C(=O)NC(CC(N)=O)c2ccc(N3CCC(N4CCCCC4)CC3)c([N+](=O)[O-])c2)c1 (stereo unspecified) 13.4%
O=C(Cn1nnc(N2CCCCC2)n1)c1ccc(Cl)c(Cl)c1 -1.15%
COC(=O)CCc1sc(Nc2ccc(Br)cc2)nc1-c1ccc(OC)cc1 -13.7%
Cc1cc(C)c2nc(N(CCN(C)C)C(=O)/C=C/c3cccs3)sc2c1 16.5%
Cc1cccc(CN2CCN(C3CN(Cc4cn(Cc5ccccc5F)nn4)S(=O)(=O)C3)CC2)c1 (stereo unspecified) 4.26%
CCCCOc1ccc(NC(=O)CSCC(=O)OCC)cc1 -3.32%
CC1(C(=O)NCc2ccc3c(c2)OCO3)CCN1CCc1ccccc1 (stereo unspecified) 10.6%
CC(=O)NC(c1cccc(F)c1)c1nc(-c2cccc(F)c2)cs1 (stereo unspecified) -16.3%
O=c1[nH]c(N2CCN(Cc3ccc4c(c3)OCO4)CC2)nc2c1CCCC2 4.34%
CCCCCn1nnnc1-c1nc2cc3ccccc3cc2[nH]c1=O 1.49%
CNC(=S)NNC(=O)c1oc2nc(-c3ccccc3)cc(-c3ccco3)c2c1N -18%
S=C(NN=C1CCN(Cc2ccccc2)CC1)NC1CCCCC1 0%
COc1ccc(Cn2c(=S)[nH]c3cc(C(=O)N4CCCCC4)ccc3c2=O)cc1 11.3%
CCOn1c(=O)c(=O)n(O)c2ccccc21 33.6%
COC(=O)c1sccc1NC(=O)COc1ccc(Cl)cc1 -5.02%
O=C(c1ncn2c1c(=O)[nH]c1ccccc12)N1CCc2ccccc2C1 1.53%
COc1ccccc1Cc1c(-c2ccc(Cl)cc2)nc2ccc(Cl)cn12 16.9%
CC1CCN(C(=O)CSc2nnc(-c3ccco3)n2N)CC1 3.36%
CCc1nnc(NC(=O)C2CCN(C(=O)c3ccccc3C)CC2)s1 -4.49%
CCNC(=O)c1ccc(OCC(=O)Nc2ccc(F)cc2)c(OC)c1 -5.56%
CCN1CCC(O)(/C=C/c2ccc(C)cc2)C(C(=O)/C=C/c2ccc(C)cc2)C1 (stereo unspecified) -1.25%
COc1ccc(CCN2C(=O)C(C)=C(C)C2=O)cc1OC -6.73%
C[C@H]1CN([C@@H](C)CO)C(=O)CCCn2cc(nn2)CO[C@@H]1CN(C)S(=O)(=O)c1ccc(-n2cccn2)cc1 -21.5%
CCCCc1ccc(S(=O)(=O)NC(=O)C2(C)CCN2C(=O)c2ccccc2)cc1 (stereo unspecified) 48.7%
COCCN(C(=O)C(C)N1C(=O)c2ccccc2C1=O)c1c(N)n(CC(C)C)c(=O)[nH]c1=O (stereo unspecified) 13.1%
O=C(C[C@H]1C[C@H]2c3cc(NS(=O)(=O)c4ccc(F)cc4)ccc3O[C@H]2[C@H](CO)O1)NCc1cc(F)ccc1F 9.17%
CN(C)c1ccc(/C=N/NC(=O)C(O)c2ccc(Br)cc2)cc1 (stereo unspecified) -3.94%
Cc1ccc(OCC(=O)Nc2ccc(NC(=O)c3cccs3)cc2)c(C)c1 -1.3%
CN(C)c1ccc(CNC(=O)CN2C(=O)COc3ccc(S(=O)(=O)N4CCCC4)cc32)cc1 12.9%

Activity change, active:
O=C(/C=C/c1ccc2c(c1)OCCO2)c1ccc(O)cc1 -103%
CCN1/C(=C/C(=S)Nc2ccccc2)Sc2ccccc21 -101%
Nn1cnnc1N/N=C/c1cc([N+](=O)[O-])c(Cl)cc1Cl -61.8%
COc1ccc(C(CCN(Cc2ccc(OC)c(OC)c2)C(=O)CCl)c2ccccc2)cc1 (stereo unspecified) -101%
CC1=CC(C)(C)Nc2ccc(OC(=O)CN3C(=O)C4CCCCC4C3=O)cc21 (stereo unspecified) -97.6%
CCCC[C@@H]1CN=C(N)N1CCc1cc(C(F)(F)F)cc(C(F)(F)F)c1 -103%
COc1cc(CC(=O)Nc2nc(-c3ccc(F)c(F)c3)cs2)cc(OC)c1OC -57%
COc1ccc(C(O)(C2CCCCC2)C(CN2CCCC2)c2ccccc2)cc1 (stereo unspecified) -54.5%
CCN1/C(=C\c2ccc3ccccc3[n+]2CC)Sc2cc(C)ccc21 -99.7%
